In the library only some 2.8% were active in any assay of this set; here they are far more common.
POLH inh: qHTS for Inhibitors of Polymerase Eta; Potency, µM (top dose mostly 114 µM), for inactives: top-dose activity change, negative = inhibition, most hits filed as inhibitors; 390,000 compounds, 1.2% hits; recombinant Pol eta, fluorescent DNA replication assay; DNA polymerase eta (Homo sapiens), Q9Y253; further: potency means the concentration at half of the fitted maximal effect; on the % scale 0 is the no-effect control and ±100 the full control effect
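Pol eta at 10 nM preincubated with compounds 15 min at room temperature; reaction started with fluorescent substrate (50 nM final) and read kinetically at 0 and 10 min.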
Pol beta inh: qHTS Assay for Inhibitors of DNA Polymerase Beta. P06746. Pol beta primer extension/strand displacement, fluorescence kinetic. Potency, µM (titrated, usually from 114 µM), for inactives: top-dose activity change, negative = inhibition, actives largely listed as inhibitors. 340,000 compounds, 1.3% hits. AID 485314, 2010; further: potency means the concentration at half of the fitted maximal effect; on the % scale 0 is the no-effect control and ±100 the full control effect
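Pol beta (10 nM) was preincubated with compound for 15 min at room temperature. The reaction was then started with 50 nM substrate and read immediately and after a further 10 min at room temperature.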
PI5P4Ka inh: qHTS for Inhibitors of phosphatidylinositol 5-phosphate 4-kinase (PI5P4K); Phosphatidylinositol 5-phosphate 4-kinase type-2 alpha (Homo sapiens), P48426; PI5P4Kalpha enzyme, ADP-Glo luminescence, 60 min; stronger effect = lower value; max response, %; 330,000 compounds, 1.2% hits; AID 652105, 2013; active means max response of -50% or lower; inconclusive means between -30% and -50%; inactive means -30% or higher; further: value at the top dose of about 77 µM; on the % scale 0 is the no-effect control and ±100 the full control effect
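Reactions run in 0.038 M HEPES pH 7.4, 0.28 mM EGTA, 0.1% CHAPS and 5% DMSO, with PI5P4Kalpha, substrate, compound and 5 microM ATP final, one hour at room temperature. Readout is ADP-Glo luminescence.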
WRN helicase inh: qHTS for Inhibitors of WRN Helicase; Potency, µM (titrated, usually from 114 µM), without a hit: at the top dose activity change, negative = inhibition, hits mostly inhibitors; Bifunctional 3'-5' exonuclease/ATP-dependent helicase WRN (Homo sapiens), Q14191; 360,000 compounds, 0.46% hits; WRN helicase unwinding, fluorescent forked duplex, kinetic; further: potency means the concentration at half of the fitted maximal effect; on the % scale 0 is the no-effect control and ±100 the full control effect; nearly all actives have a fitted effect of over 55% in size
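WRN at 20 nM final was preincubated with compound for 15 min at room temperature; reaction started with 100 nM forked duplex oligonucleotide carrying fluorophore and quencher plus 2 mM ATP (final). Unwinding followed kinetically by red fluorescence (ex 525/em 598 nm).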
POLI inh: qHTS for Inhibitors of Polymerase Iota | 390,000 compounds, 1% hits | Pol iota fluorescent replication assay, 10 min | DNA polymerase iota (Homo sapiens), Q9UNA4 | AID 588590, 2011 | Potency, µM (doses to about 115 µM), for inactives: at the top dose activity, negative = inhibition, most hits filed as inhibitors; further: potency means the concentration at half of the fitted maximal effect
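Pol iota at 10 nM preincubated 15 min with compounds at room temperature; reaction started with fluorescent substrate, 50 nM final. Fluorescence read kinetically at 0 and 10 min; buffer-only wells as negative control.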
POLK inh: qHTS for Inhibitors of Polymerase Kappa; DNA polymerase kappa (Homo sapiens), Q9UBT6; purified Pol kappa, fluorescent DNA synthesis assay, 10 min; Potency, µM (doses to about 107 µM), for the others: at the highest dose activity, negative = inhibition, most hits filed as inhibitors; 400,000 compounds, 0.53% hits; AID 588579, 2011; further: potency means the concentration at half of the fitted maximal effect; on the % scale 0 is the no-effect control and ±100 the full control effect
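First, compounds were pin-transferred onto 10 nM Pol kappa. After 15 min at room temperature, substrate was added to 50 nM final. Fluorescence was then measured kinetically at 0 and 10 min.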
* = called active by the depositor; ? = inconclusive; · = not tested or not shown; [ ] = remark or other dose. Unless noted, the call rests on the fitted dose curve; in most records, active means well fitted curve in the direction sought with a large enough effect; inconclusive means small, poorly fitted or top-dose-only effect, or another doubt; inactive means no such curve, though single readings can be large; an effect the other way counts as inactive or inconclusive.

SMILES	POLH inh	Pol beta inh	PI5P4Ka inh	WRN helicase inh	POLI inh	POLK inh
COc1cccc(C2C(C#N)=C(N)OC(C(C)(C)C)=C2C#N)c1 (stereo not drawn)	0%	10%	-4	-11%	?	-8%
COC(=O)CCCCC1SCC(NC(=O)c2ccccc2)C1=O (stereo not drawn)	-11%	-29%	1	1%	25%	6%[60.1 µM]
COc1cc(/C=N/NC(=O)c2ccncc2)cc(OC)c1OC	-7%	-26%	5	3%	10%	-5%
CC1CCCC(C)N1C(=O)COC(=O)c1ccc([N+](=O)[O-])o1 (stereo not drawn)	50µM*	·	1	-3%	50µM*	-13%
Cc1c(C(N)=O)c(-c2ccccc2)nn1-c1ccccc1	-6%	2%	0	-7%	-6%	-3%
N/C(=N\OC(=O)Cc1cccs1)c1ccccc1	16µM*	-14%	-61*	-25%	4%	-27%
O=C(O)c1ccc2c(c1)C(=O)N(CCCCCCCN1C(=O)c3ccc(C(=O)O)cc3C1=O)C2=O	-17%	0%	-78*	-9%[57.1 µM]	33%	-7%
CCOc1ccc(CCNC(=O)CCS(=O)(=O)c2ccc(Br)cc2)cc1OCC	-5%	-22%	3	-4%	6%	9%
COc1ccc(N2CC(C(=O)Nc3ccccc3-c3nc(-c4ccc(C)cc4)no3)CC2=O)cc1 (stereo not drawn)	-14%	-18%	·	·	?	-11%
CC1(C)SC2C(N3C(=O)C(c4ccccc4)NC3(C)C)C(=O)N2C1C(=O)O (stereo not drawn)	·	·	·	·	·	7.1µM*
O=C(COC(=O)/C=C/c1ccc(Br)o1)NC1CCCCC1	?	·	-23	-29%	22µM*	79µM*
CC1Cc2ccccc2N1C1=CC(=O)CCC1 (stereo not drawn)	-5%	-6%	4	0%	36%	3%
COc1cc(/C=C2/C(=N)N3C(SC)=NSC3=NC2=O)ccc1OC(=O)c1ccco1	-7%	3%	?	-31%	?	-15%
O=C(O)c1cc(-c2ccco2)[nH]n1	?	28µM*	-13	-5%	-9%	-3%
C[n+]1c(/C=C/c2ccc(O)cc2)ccc2ccccc21	-26%	16µM*	-4	-22%	?	-29%
O=C(O)c1ccc(NC(=S)NC(=O)c2cccc(COc3ccccc3)c2)cc1	-1%	?	-55*	-12%	13%	-13%
COCCNC(=O)/C(C#N)=C/c1ccccc1Br	6%	74%	-63*	2%	62%	-1%
CCN(C(=O)COC(=O)/C=C/c1ccc(C)o1)c1c(N)n(Cc2ccccc2)c(=O)[nH]c1=O	0%	·	-28	11%	7%	-14%
CC(C)CCNC(=O)NC(=O)COC(=O)/C=C/c1cccc([N+](=O)[O-])c1	-22%	8%	-1	13%	190%	-3%
COc1ccc(-c2cn3nc(N4CCC(C(=O)NCc5cccc(Cl)c5)CC4)sc3n2)cc1	-12%	0%	·	·	5%	0%
CCOC(=O)C1=C(O)c2ccccc2C(=O)/C1=C\c1ccc(CC)cc1	?	-19%	·	56µM*	?	-19%
COc1cc(NC(=O)CSc2ncc(S(=O)(=O)c3ccc(Br)cc3)c(=O)[nH]2)cc(OC)c1	?	50µM*	·	·	?	-17%
C#CCn1cc(/C=C2\NC(=O)NC2=O)c2ccccc21	?	35µM*	2	?	?	?
Cc1c(C)c2ccc(OCC(=O)N[C@@H](Cc3ccccc3)C(=O)O)cc2oc1=O	?	0%	-12	3%	17%	9%
Cc1cccc(/C=C/c2nc3ccccc3c(=O)[nH]2)c1	-6%	3%	-1	-4%	-24%	0%
Cc1cc(SCC(=O)N/N=C/c2ccc(O)c(O)c2O)c(C)cc1Br	?	?	-87*	50µM*	?	?
CSCC(=O)N1CCc2ccc(NC(=O)c3ccccc3Cl)cc2C1	-12%	5%	-1	8%	-8%	-7%
CSc1ccc(/C=C(\C(=O)O)c2ccc(S(=O)(=O)N3CCCCC3)s2)cc1	?	?	-28	-11%[57.1 µM]	?	-26%

High-throughput results deposited in PubChem BioAssay by National Center for Advancing Translational Sciences (NCATS).
